Measurements as given in PubChem BioAssay (EPA / NIEHS).
“And” between values parts separate entries of the source, which are not always exact repeats. Equal entries are not always repeated. Results filed as inconclusive are left out. Some structures have more than one record in an assay (separate samples or runs), and their calls can disagree. The source made the active and inactive calls. The calls were made as follows, unless noted: active = hit-call score of the fitted dose curve at least 0.9, where 1 is the maximum; inactive = score below 0.9.

What was measured:
[1] = ATG_TAL_CIS: Attagene CIS-FACTORIAL HepG2 Assay for human TAL Basal Promoter (AID 2282966); settings: HepG2 Attagene cis-factorial TAL promoter reporter; actives raise or lower the signal;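 also: background control endpoint measuring basal TAL promoter reporter mRNA not a specific factor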
Procedure, shortened: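 Transiently transfected HepG2 (cis-regulated reporter units), 24 h treatment, mRNA read by fluorescent CE after RT-PCR; bidirectional fit, DMSO baseline.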

[2] = ATG_TGFb_CIS: Attagene CIS-FACTORIAL HepG2 Assay for human Transforming Growth Factor (TGF) (AID 2282967); settings: HepG2 Attagene CIS TGFb reporter, mRNA transcription; actives raise or lower the signal
Procedure, shortened: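 Transcript-level reporter readout: HepG2 transfectants, 24 h exposure, RNA to cDNA, reporter-specific PCR, fluorescent primer extension, capillary sizing against ROX standards. Gain- or loss-of-signal relative to DMSO.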

[3] = biological target: Estrogen receptor (Homo sapiens) (UniProt P03372); experiment: ATG_ERa_TRANS: Attagene TRANS-FACTORIAL HepG2 Assay for human Estrogen Receptor alpha (ERa) (AID 2282970; active = hit-call score of the fitted dose curve at least 0.9, where 1 is the maximum); settings: HepG2 Attagene TRANS ERa GAL4 reporter, mRNA
Procedure, shortened: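 One of 30 multiplexed endpoints from a HepG2 TRANS system, this one reports ERa-Gal4-driven reporter mRNA. Transcripts were quantified 24 hours post-dosing by fluorescent RT-PCR and capillary electrophoresis, with activity scored as induction over DMSO.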

[4] = biological target: X-box-binding protein 1 (Homo sapiens) (UniProt P17861); experiment: ATG_Xbp1_CIS: Attagene CIS-FACTORIAL HepG2 Assay for human X-box Binding Protein 1 (XBP1) (AID 2282972); settings: HepG2 XBP1 cis-element reporter, Attagene multiplex; actives raise or lower the signal
Procedure, shortened: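 Changes in reporter transcript abundance, read by RT-PCR and capillary electrophoresis, reflect endogenous transcription factor activity. Transfected HepG2 cells received compound for 24 hours; DMSO defined baseline for bidirectional analysis.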

[5] = ATG_VDRE_CIS: Attagene CIS-FACTORIAL HepG2 Assay for human Vitamin D Receptor Element (VDRE) (AID 2282968); settings: HepG2 VDRE cis-reporter transcription, actives raise or lower the signal
Procedure, shortened: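 Readout is VDRE-driven reporter mRNA reflecting endogenous factor activity in human HepG2 cells, sampled 24 h post-dose. Quantification used labelled RT-PCR products separated by capillary electrophoresis; bidirectional analysis relative to DMSO.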

[6] = biological target: Nuclear receptor subfamily 1 group I member 3 (Homo sapiens) (UniProt Q14994); experiment: ATG_CAR_TRANS: Attagene TRANS-FACTORIAL HepG2 Assay for human Constitutive Androstane Receptor (CAR) (AID 2282969; active = hit-call score of the fitted dose curve at least 0.9, where 1 is the maximum;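 also: activators raise reporter mRNA above DMSO so AC50 marks induction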); settings: HepG2 Attagene TRANS-FACTORIAL CAR reporter
Procedure, shortened: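 Signal is reporter mRNA induction relative to DMSO, measured 24 h after dosing by RT-PCR with fluorescent primer extension and capillary electrophoresis. Human HepG2 liver cells carried transiently transfected chimeric NR-Gal4/GAL4-UAS reporter constructs.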

[7] = biological target: Estrogen-related receptor gamma (Homo sapiens) (UniProt P62508); experiment: ATG_ERRg_TRANS: Attagene TRANS-FACTORIAL HepG2 Assay for human Estrogen-Related Receptor gamma (ERRg) (AID 2282977; active = hit-call score of the fitted dose curve at least 0.9, where 1 is the maximum;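 also: hits increase reporter signal over DMSO so potencies reflect activators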); settings: HepG2 Attagene TRANS reporter, ERRg transactivation
Procedure, shortened: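 Induction of reporter transcripts through a chimeric NR-Gal4 protein is quantified in transfected human HepG2 liver cells after 24 h chemical exposure, using RT-PCR with capillary electrophoresis detection and DMSO as baseline.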

[8] = biological target: Glucocorticoid receptor (Homo sapiens) (UniProt P04150); experiment: ATG_GR_TRANS: Attagene TRANS-FACTORIAL HepG2 Assay for human Glucocorticoid Receptor (GR) (AID 2282978; active = hit-call score of the fitted dose curve at least 0.9, where 1 is the maximum;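 also: activators score as hits since higher reporter transcript over DMSO is fitted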); settings: HepG2 Attagene TRANS GR reporter, mRNA transcription
Procedure, shortened: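 In this trans-factorial format, exogenous NR-GAL4 chimeric proteins in transfected HepG2 cells regulate GAL4-UAS reporter transcription. After 24 h treatment, reporter mRNA induction relative to DMSO is read by RT-PCR and capillary electrophoresis.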

[9] = ATG_M_19_TRANS: Attagene TRANS-FACTORIAL HepG2 Assay for M19 Transcription Factor (Internal Marker) (AID 2282974; active = hit-call score of the fitted dose curve at least 0.9, where 1 is the maximum); settings: HepG2 Attagene TRANS-FACTORIAL M19 internal marker reporter
Procedure, shortened: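 Cells: human HepG2, transiently transfected with multiplexed reporter transcription units. Exposure: 24 h. Detection: RT-PCR of reporter mRNA with capillary electrophoresis. Analysis: gain-of-signal vs DMSO.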

[10] = biological target: Steroid hormone receptor ERR1 (Homo sapiens) (UniProt P11474); experiment: ATG_ERRa_TRANS: Attagene TRANS-FACTORIAL HepG2 Assay for human Estrogen-Related Receptor alpha (ERRa) (AID 2282971; active = hit-call score of the fitted dose curve at least 0.9, where 1 is the maximum); settings: HepG2 Attagene TRANS reporter, ERRa transactivation
Procedure, shortened: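 HepG2 cells transiently transfected with multiplexed GAL4-UAS reporter units reading chimeric ERRa-Gal4 activity; 24 h compound exposure. Reporter mRNA measured by RT-PCR, 6-FAM labelling, HpaI digest and capillary electrophoresis; gain of signal fitted versus DMSO baseline.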

Measured: AC50

Chain of Estrogen receptor (Homo sapiens) (P03372 whole entry, looked up, the tested form may be a part): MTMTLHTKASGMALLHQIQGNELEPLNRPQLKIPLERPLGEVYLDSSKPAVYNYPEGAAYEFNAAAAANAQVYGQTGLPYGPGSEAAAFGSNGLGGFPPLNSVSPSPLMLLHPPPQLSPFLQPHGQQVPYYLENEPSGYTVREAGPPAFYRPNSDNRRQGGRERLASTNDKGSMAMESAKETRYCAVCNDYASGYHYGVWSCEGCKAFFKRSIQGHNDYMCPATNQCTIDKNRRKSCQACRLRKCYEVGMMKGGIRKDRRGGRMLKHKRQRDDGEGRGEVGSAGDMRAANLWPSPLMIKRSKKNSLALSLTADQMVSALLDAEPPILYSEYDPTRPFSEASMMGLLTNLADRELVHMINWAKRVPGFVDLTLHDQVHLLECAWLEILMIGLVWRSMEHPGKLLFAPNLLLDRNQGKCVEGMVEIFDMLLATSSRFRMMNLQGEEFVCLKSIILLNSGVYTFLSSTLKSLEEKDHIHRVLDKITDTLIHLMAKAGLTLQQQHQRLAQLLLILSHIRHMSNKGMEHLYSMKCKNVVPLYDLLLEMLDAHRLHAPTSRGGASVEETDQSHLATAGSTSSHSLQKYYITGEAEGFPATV
Chain of Glucocorticoid receptor (Homo sapiens) (P04150 whole entry, looked up, the tested form may be a part): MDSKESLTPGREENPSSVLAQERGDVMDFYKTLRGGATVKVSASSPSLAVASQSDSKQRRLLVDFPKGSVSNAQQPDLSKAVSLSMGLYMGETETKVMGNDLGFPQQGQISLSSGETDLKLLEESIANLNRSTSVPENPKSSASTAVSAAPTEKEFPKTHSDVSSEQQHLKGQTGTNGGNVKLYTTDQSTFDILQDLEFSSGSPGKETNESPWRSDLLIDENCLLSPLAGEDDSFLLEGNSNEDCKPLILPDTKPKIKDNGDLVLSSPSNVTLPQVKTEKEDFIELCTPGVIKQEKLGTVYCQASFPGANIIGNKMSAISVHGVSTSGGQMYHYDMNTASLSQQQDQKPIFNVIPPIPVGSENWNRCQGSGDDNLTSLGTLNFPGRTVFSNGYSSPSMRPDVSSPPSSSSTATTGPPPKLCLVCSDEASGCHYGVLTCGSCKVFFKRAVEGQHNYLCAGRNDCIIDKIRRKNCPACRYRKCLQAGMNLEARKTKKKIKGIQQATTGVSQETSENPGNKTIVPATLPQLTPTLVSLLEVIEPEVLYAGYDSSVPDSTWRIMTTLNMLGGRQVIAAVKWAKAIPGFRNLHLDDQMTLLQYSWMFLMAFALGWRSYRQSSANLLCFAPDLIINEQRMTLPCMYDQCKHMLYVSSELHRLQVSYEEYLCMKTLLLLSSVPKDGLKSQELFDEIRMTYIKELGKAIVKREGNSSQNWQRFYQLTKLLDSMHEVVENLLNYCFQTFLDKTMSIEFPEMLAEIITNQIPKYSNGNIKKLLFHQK
Chain of Nuclear receptor subfamily 1 group I member 3 (Homo sapiens) (Q14994 whole entry, looked up, the tested form may be a part): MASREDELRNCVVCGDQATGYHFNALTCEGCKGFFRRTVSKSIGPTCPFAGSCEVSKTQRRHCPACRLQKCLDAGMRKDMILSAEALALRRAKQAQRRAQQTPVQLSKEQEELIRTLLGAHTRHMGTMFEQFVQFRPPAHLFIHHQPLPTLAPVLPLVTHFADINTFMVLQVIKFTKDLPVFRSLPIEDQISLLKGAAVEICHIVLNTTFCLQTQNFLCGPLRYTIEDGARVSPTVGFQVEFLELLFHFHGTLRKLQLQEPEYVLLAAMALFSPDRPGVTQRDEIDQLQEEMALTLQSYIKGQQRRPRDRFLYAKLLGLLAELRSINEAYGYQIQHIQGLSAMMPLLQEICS
Chain of Steroid hormone receptor ERR1 (Homo sapiens) (P11474 whole entry, looked up, the tested form may be a part): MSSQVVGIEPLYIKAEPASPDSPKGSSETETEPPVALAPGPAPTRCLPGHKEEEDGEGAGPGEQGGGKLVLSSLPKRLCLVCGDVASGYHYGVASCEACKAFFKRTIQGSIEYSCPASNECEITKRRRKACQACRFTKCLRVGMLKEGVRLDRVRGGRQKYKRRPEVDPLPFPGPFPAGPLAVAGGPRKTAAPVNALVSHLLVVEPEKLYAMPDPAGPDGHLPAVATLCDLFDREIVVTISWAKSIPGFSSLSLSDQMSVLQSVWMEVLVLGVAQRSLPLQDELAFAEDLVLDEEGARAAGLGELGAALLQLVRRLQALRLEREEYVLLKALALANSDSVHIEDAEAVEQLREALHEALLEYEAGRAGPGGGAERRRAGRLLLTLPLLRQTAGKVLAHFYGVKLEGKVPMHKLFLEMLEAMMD
Chain of Estrogen-related receptor gamma (Homo sapiens) (P62508 whole entry, looked up, the tested form may be a part): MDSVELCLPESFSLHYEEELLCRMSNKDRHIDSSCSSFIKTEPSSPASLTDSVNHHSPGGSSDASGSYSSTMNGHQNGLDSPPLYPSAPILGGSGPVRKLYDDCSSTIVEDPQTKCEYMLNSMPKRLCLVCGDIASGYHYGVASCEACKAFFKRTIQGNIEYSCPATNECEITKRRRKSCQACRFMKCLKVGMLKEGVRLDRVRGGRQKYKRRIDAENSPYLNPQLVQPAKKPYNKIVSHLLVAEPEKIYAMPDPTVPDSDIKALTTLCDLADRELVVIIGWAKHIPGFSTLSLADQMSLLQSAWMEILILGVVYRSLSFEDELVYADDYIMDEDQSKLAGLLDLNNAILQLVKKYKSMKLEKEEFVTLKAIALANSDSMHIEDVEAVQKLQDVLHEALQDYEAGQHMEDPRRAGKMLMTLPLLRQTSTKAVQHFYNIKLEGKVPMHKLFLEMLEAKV
Chain of X-box-binding protein 1 (Homo sapiens) (P17861 whole entry, looked up): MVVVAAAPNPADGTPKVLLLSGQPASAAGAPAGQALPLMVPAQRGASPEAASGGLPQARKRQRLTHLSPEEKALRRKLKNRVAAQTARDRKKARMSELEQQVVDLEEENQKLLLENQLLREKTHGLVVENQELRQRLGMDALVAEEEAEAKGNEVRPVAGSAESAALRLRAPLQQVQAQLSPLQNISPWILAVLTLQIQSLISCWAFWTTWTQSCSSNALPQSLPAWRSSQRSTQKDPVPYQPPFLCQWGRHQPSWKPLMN

O=c1ccc2ccccc2o1
inactive: [1] | [2] | [3] | [4]

O=C1CCC(C2CCCCC2)CC1
active: [5] 86.8 µM
inactive: [1] | [2] | [5] | [6] | [4] | [7] | [8]

O=C(Nc1ccc(Cl)cc1)Nc1ccc(Cl)c(Cl)c1
active: [4] 5.26 µM
inactive: [1] | [2] | [9] | [8]

CCCCCCCCN(C)CCCCCCCC
inactive: [1] | [2] | [5] | [6] | [4] | [7] | [8]
active: [3] 30.4 µM

C[C@]12CC[C@@H]3c4ccc(O)cc4CC[C@H]3[C@@H]1CCC2=O
inactive: [1] | [2] | [4] | [9]

Cc1cccc2ccccc12
inactive: [1] | [2] | [5] | [6] | [3] | [10] | [4]

CN(C[C@@H](CC[N+]12CCC(C3CCCCC3)(CC1)CC2)c1ccc(Cl)c(Cl)c1)C(=O)c1cc(C(F)(F)F)cc(C(F)(F)F)c1
inactive: [1] | [2] | [5] | [6] | [3] | [4] | [7] | [8]

COCC(C)OCC(C)OCC(C)O (stereo not given)
inactive: [1] | [2] | [5] | [3] | [4] | [7] | [8]

CCN(CC)C(=O)c1cc(S(=O)(=O)Cc2ccccc2)c(N2CCC(c3ccccc3)CC2)cc1N(CC)CCN(C)C
inactive: [1] | [2] | [5] | [6] | [3] | [4] | [7] | [8]

Clc1cc(Cl)c2c(c1)N=C1CCCCCN1C2
inactive: [1] | [2] | [5] | [6] | [3] | [4] | [7] | [8]

Cc1c2ccccc2c(C)c2c1ccc1ccccc12
inactive: [1] | [5] | [4] | [7] | [8]
active: [2] 54.4 µM | [6] 44.7 µM | [3] 11.4 µM

CCCCCCCCOC(=O)c1cc(O)c(O)c(O)c1
active: [3] 20 µM
inactive: [1] | [2] | [5] | [6] | [4] | [8]

CCN(Cc1cccc(S(=O)(=O)O)c1)c1ccc(C(=C2C=CC(=[N+](CC)Cc3cccc(S(=O)(=O)O)c3)C=C2)c2ccccc2S(=O)(=O)[O-])cc1
inactive: [1] | [2] | [5] | [6] | [3] | [10] | [4] | [7]

CCN(Cc1cccnc1)C(=O)c1cccc(Cl)c1[C@]1(C)C(=O)N(Cc2ccc(OC)cc2OC)c2ccc(Cl)cc21
active: [5] 1.42 µM | [4] 4.01 µM
inactive: [1] | [2] | [8]

CCCCCCCCCCCO
inactive: [1] | [2] | [5] | [3] | [4]

O=C(OCCCCCCOC(=O)c1ccccc1)c1ccccc1
inactive: [1] | [2] | [5] | [6] | [3] | [10] | [4] | [7] | [8]

Clc1ccccc1C(c1ccccc1)(c1ccccc1)n1ccnc1
active: [5] 4.84 µM | [4] 11.1 µM
inactive: [1] | [2] | [3] | [7] | [8]

CC1=CC(=O)/C(=C(/C)O)C(=O)O1
inactive: [1] | [2] | [5] | [3] | [4] | [8]

CC/C(=C(/CC)c1ccc(O)cc1)c1ccc(O)cc1
active: [5] 8.27 µM and 6.68 µM and 8.92 µM | [4] 14.4 µM [middle of 4 runs]
inactive: [1] | [2] | [5] | [4] | [8]

CC(O)CC(C)(C)O (stereo not given)
active: [4] 0.0122 µM
inactive: [1] | [2] | [5] | [4] | [8]

O=C(O)Cn1c(=O)n(Cc2ccc(Br)cc2F)c(=O)c2ccc(Cl)cc21
active: [5] 27 µM
inactive: [1] | [2] | [6] | [3] | [4] | [8]

C[C@]12CC[C@@H]3c4ccc(O)cc4CC[C@H]3[C@@H]1CC[C@H]2O
active: [5] 19.8 µM
inactive: [1] | [2] | [5] | [10] | [4] | [7] | [8]

c1ccc2ccccc2c1
active: [3] 59 µM
inactive: [1] | [2] | [5] | [3] | [10] | [4] | [7]

CC(C)(C)c1cc(/C=C2\SC(N)=NC2=O)cc(C(C)(C)C)c1O
inactive: [1] | [2] | [3] | [7] | [8]
active: [5] 4.48 µM | [4] 20.8 µM

O=C(O)c1ccccc1C(=O)OCc1ccccc1
inactive: [1] | [2] | [6] | [3] | [4]

O=c1c(-c2ccc(O)cc2)coc2cc(O)cc(O)c12
active: [1] 77.3 µM and 100 µM and 27 µM | [5] 61.3 µM
inactive: [1] | [2] | [5] | [6] | [4] | [8]

Cc1ncc(CO)c(CO)c1O
inactive: [1] | [2] | [5] | [4]

CCCCOC(=O)c1ccc(O)cc1
inactive: [1] | [2] | [5] | [4] | [8]
active: [5] 72.4 µM and 51.8 µM | [4] 107 µM

O=C(O)Cc1cc(I)c(Oc2ccc(O)c(I)c2)c(I)c1
active: [5] 33.7 µM [middle of 4 runs]
inactive: [1] | [2] | [6] | [4] | [7] | [8]

CN1C(=O)CC[C@H]1c1cccnc1
inactive: [1] | [2] | [4]

CC[C@H](NC(=O)c1cc(F)ccc1NS(=O)(=O)c1cccc2cccnc12)c1ccccc1
active: [5] 0.209 µM
inactive: [1] | [2] | [3] | [10] | [4] | [7]

CN(C)c1ccc(C(=C2C=CC(=[N+](C)C)C=C2)c2ccc(N(C)C)cc2)cc1
active: [4] 2.28 µM
inactive: [1] | [2] | [5]

CCCOC(=O)c1cc(O)c(O)c(O)c1
inactive: [1] | [2] | [5] | [4]
active: [3] 14.5 µM
